Results filed as inconclusive are left out. A call without a number means that no potency is given here. Unmarked numbers belong to inactive results. Calls of active or inactive are those of the source. Calls come from the whole dose curve; as a rule, active = well fitted inhibition curve with a large enough effect; inconclusive = small, poorly fitted or top-dose-only effect; inactive = flat fitted curve, though single readings scatter. *1 amine or outer side, *2 acyl side, *3 side chain or, on linkers, in order; H or OH if unused. Where a SMILES comes first, the peptide text is derived from it. Bridges are numbered along the chain shown (N, C = ends). X6 = O=C(CCC[*:2])[*:1]
What follows are compounds tested against Phospholipid hydroperoxide glutathione peroxidase GPX4 (Homo sapiens) (UniProt P36969) (assay: Primary qHTS Assay for Inhibitors of Recombinant Selenoprotein Glutathione Peroxidase 4 (GPX4) (AID 1845192; note: nearly all actives have a fitted effect of over 65% in size)). Conditions: recombinant GPX4, GR-coupled NADPH fluorescence, 15 min; series mostly up to 50 µM.
Chain of Phospholipid hydroperoxide glutathione peroxidase GPX4 (Homo sapiens) (P36969 whole entry, looked up): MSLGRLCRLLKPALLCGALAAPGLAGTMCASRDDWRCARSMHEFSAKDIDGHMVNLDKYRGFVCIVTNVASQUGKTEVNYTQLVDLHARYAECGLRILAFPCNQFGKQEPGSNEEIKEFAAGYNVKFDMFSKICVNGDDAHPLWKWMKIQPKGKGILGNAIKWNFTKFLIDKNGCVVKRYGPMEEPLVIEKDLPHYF
Source text: Assay Provider: Elias S.J. Arner MD PhD.
Department of Medical Biochemistry and Biophysics
Karolinska Institutet, Solna, Stockholm, Sweden
Selenoprotein glutathione peroxidases (GPX), like the ubiquitously expressed GPX1 and the ferroptosis modulator GPX4, enact their antioxidant activities by reducing hydroperoxides using glutathione. […] GPX1 and GPX4 inhibitors have thus shown promise as anti-cancer agents. Existing inhibitors are often promiscuous, or modulate GPX activity only indirectly, so novel direct inhibitors identified through screening against GPX1 and GPX4 could be valuable. Here, we developed optimized glutathione reductase (GR)-coupled GPX assays for the biochemical high-throughput screen (HTS) of almost 12,000 compounds with known mechanisms of action. Initial hits were triaged using a GR counter-screen, assessed for isoform specificity using a separate GPX2 assay, and were assessed for general selenocysteine-targeting activity using a thioredoxin reductase (TXNRD1) assay. With this suite of assays, we identified novel GPX1/GPX2- and GPX4-specific inhibitors and can here present a validated pipeline for future discovery research for selenoprotein-targeting agents.
SEQUENCE No. (e.g., 1, 2, 3, etc.); […] (e.g., Cells, Incubation, Reagent, etc.); VALUE; DESCRIPTION.
1; Reagent 1; 3 uL; 333.33 nM GPx4 enzyme or no enzyme control in 1536-well, black, solid Greiner assay plate.
2; Compound; 25 nL; Kalypsis pin tool (Wako USA) equipped with a 1536-well pin head.
3; Incubation; 30 min; room temperature.
4; Reagent 2; 1 uL; 500 nM GR, 5 mM GSH, 2.5 mM NADPH solution
5; Reagent 3; 1 uL; 2.5 mM CHP in 50% EtOH.
6; Detection; Fluorescence; ViewLux microplate reader, excitation 340 nm and emission 450 nm.
7; Incubation; 15 min; room temperature.
8; Detection; Fluorescence; ViewLux microplate reader, excitation 340 nm and emission 450 nm.
NOTES (numbers refer to Sequence numbers above)
1. 3 µL of 333.33 nM GPX4 and 0.016% BSA in assay buffer (50 mM Tris-HCl, 2 mM EDTA (pH 7.5), 150 mM NaCl) was added to columns 3-48 of 1536-well plates using a BioRAPTR Flying Reagent Dispenser (Let's Go Robotics (LGR), Carlsbad, CA). A no-enzyme control (0.01% BSA in TES assay buffer) was added to columns 1-2.
2. 25 nL, library and DMSO controls were added to each well with a pin tool (Kalypsys).
3. The assay plates were incubated for 30 minutes at room temperature.
4. 1 µL of master mix (500 nM glutathione reductase (GR), 5 mM reduced glutathione (GSH), 2.5 mM NADPH in assay buffer) was added.
5. 1 µL of cumene hydroperoxide (CHP) ([2.5 mM] in 50% EtOH) was then added within 5 minutes to initiate the reaction. Final concentrations were: 200 nM GPX4, 1 mM GSH, 0.5 mM CHP, 0.5 mM NADPH, 100 nM GR, 0.01% BSA.
6. Initial fluorescence readout (t=0) at 340/450 nm was measured using a ViewLux multimodal detector (PerkinElmer, Waltham, MA).
8. Endpoint fluorescence readout (t=15) at 340/450 nm was measured 15 min after room temperature incubation.
Potency is the fitted concentration of half-maximal effect.

Row | Structure (SMILES) | outcome | Potency | activity change, negative = inhibition
1 | CC1(C)C[C@H]2C3=CCC4[C@@]5(C)CC[C@H](O[C@H]6O[C@H](C(=O)O)[C@@H](O)[C@H](O)[C@H]6O[C@H]6O[C@H](CO)[C@@H](O)[C@H](O)[C@H]6O[C@@H]6O[C@H](CO)[C@@H](O)[C@H](O)[C@H]6O)[C@](C)(CO)C5CC[C@@]4(C)[C@]3(C)CC[C@@]2(C)[C@H](O[C@@H]2OC[C@H](O)[C@H](OC3O[C@H](CO)[C@@H](O)[C@H](O)[C@H]3O)[C@H]2O)[C@@H]1O (stereo not given in full) | inactive [at 9.73 µM] | – | –
2 | COc1cc(/C=C/C(=O)OC2CC3CCC2(C)C3(C)C)ccc1O (stereo not given) | – | inactive | –
3 | O=c1c2ccccc2nc2n1CCC2O (stereo not given) | – | inactive | –
4 | CC1=C2C(=O)C=C(CO)[C@@H]2[C@H]2OC(=O)[C@H](C)[C@@H]2[C@@H](O)C1 | – | inactive | –
5 | COCCCNCC1COc2ccccc2O1 (stereo not given) | – | inactive | –
6 | C=C1CCC2C(C)(C)CC(=O)CC2(C)C1CCC(C)CCOC(C)=O (stereo not given) | – | inactive | –
7 | C#Cc1cnc2[nH]c(=O)n(C(CC)CC)c2n1 | – | 18 µM (active) | –
8 | C[C@@H]1CC[C@]2(C(=O)O)CC[C@]3(C)C(=CCC4[C@]5(C)C(CC[C@]43C)C(C)(C)[C@@H](O)[C@H](O)[C@@H]5O)C2[C@]1(C)O (stereo not given in full) | – | inactive | –
9 | CC(=O)OC1C=C(C(=O)O)C2(CO)CCC(C)C(C)(CCc3ccoc3)C2C1 (stereo not given) | – | inactive | –
10 | CNC(=O)COC(=O)NCCC1CCN(c2cccc(C)n2)CC1 | – | inactive | –
11 | Cc1cc(Nc2ncc(Cl)c(Nc3ccccc3S(=O)(=O)C(C)C)n2)c(OC(C)C)cc1C1CCNCC1 | – | inactive | –
12 | Cc1cc(N2CCCCC2)nc2ccccc12 | – | inactive | –
13 | C/C(=C\CCC(C)(O)c1ccc(C)cc1)C(=O)O (stereo not given) | – | inactive | –
14 | N#Cc1ccc2[nH]c(O)c(-c3ccc(CN4CCOCC4)cn3)c2c1 | – | inactive | –
15 | CC(=C/C(=O)O)/C=C/[C@]1(O)[C@@]2(C)CO[C@]1(C)C[C@H](O[C@@H]1O[C@H](CO)[C@@H](O)[C@H](O)[C@H]1O)C2 | – | inactive | –
16 | CC1C(=O)CC2C3C(O)CC(C(=O)O)C12CC3(C)C (stereo not given) | – | inactive | –
17 | COc1cc(N2CCC(O)CC2)ccc1Nc1cc(Nc2ccccc2S(=O)(=O)C(C)C)c2cc[nH]c2n1 | – | inactive | –
18 | C[C@@H]1O[C@@H](O[C@@H]2[C@@H](O)[C@H](O[C@@H]3[C@@H](O)[C@@H](O)[C@H](O[C@H]4[C@H](OC(=O)[C@]56CCC(C)(C)C[C@H]5C5=CCC7[C@@]8(C)C[C@H](O)[C@H](O[C@@H]9O[C@H](C(=O)O)[C@@H](O)[C@H](O)[C@H]9O)[C@@](C)(CO)C8[C@H](O)C[C@@]7(C)[C@]5(C)CC6)OC[C@H](O)[C@@H]4O)O[C@H]3C)OC[C@H]2O)[C@H](O)[C@H](O)[C@H]1O (stereo not given in full) | – | – | -2.98% [at 9.73 µM]
19 | COC1C2=C(COC2=O)C2(C)CCCC(C)(CO)C2C1OC(=O)c1ccccc1 (stereo not given) | – | inactive | –
20 | C=C(C)C(C)C1OC23CC4(CO2)C(CCC2C5(C)CCC(OC6OCC(O)C(OC7OC(CO)C(O)C(OC8OCC(O)C(O)C8O)C7O)C6OC6OC(CO)C(O)C6O)C(C)(C)C5CCC24C)C3C(C)(O)C1OC(C)=O (stereo not given) | – | inactive | –

Row | Structure (SMILES) | outcome | Potency | activity change, negative = inhibition
21 | CCOC(=O)[C@H](CCc1ccccc1)CC1(C(=O)N[C@H]2CCc3ccccc3N(CC(=O)O)C2=O)CCCC1 | – | inactive | –
22 | CC1=C(/C=C/C(C)=C/C=C/C(C)=C/CO)C(C)(C)CCC1 | – | 17.8 µM (active) | –
23 | Cc1cc(C(=O)NNCc2ccccc2)no1 | – | inactive | –
24 | CCC[C@@H]1C[C@@H](C(=O)N[C@@H]([C@H]2O[C@H](SC)[C@H](OP(=O)(O)O)[C@@H](O)[C@H]2O)[C@H](C)Cl)N(C)C1 | – | inactive | –
25 | C=CC(C)(CC/C=C(\C)CC/C=C(\C)CC(O)/C=C(\C)C(=O)O)O[C@@H]1O[C@H](CO)[C@@H](O)[C@H](O)[C@H]1O[C@@H]1O[C@H](CO)[C@@H](O)[C@H](O)[C@H]1O (stereo not given in full) | – | inactive | –
26 | CC1=C2C(=O)O[C@@H](c3ccoc3)[C@]2(C)CCC1 | – | inactive | –
27 | O=S(=O)(NC1CCNCC1)c1cc(S(=O)(=O)c2ccccc2)ccc1C(F)(F)F | – | inactive | –
28 | C=CC1(C)C=C2C(O)CC3C(C)(C(=O)O)CCCC3(C)C2CC1 (stereo not given) | – | inactive | –
29 | CC1=C2C3OC(=O)C(C)C3(O)CCC2(C)CCC1=O (stereo not given) | – | inactive | –
30 | COc1ccc2c(c1)O[C@H](O[C@@H]1O[C@H](CO)[C@@H](O)[C@H](O)[C@H]1O)C(=O)N2 | – | inactive | –
31 | OCC1OC(Oc2cc(O)c3c(c2)OC(c2ccc(O)cc2)C(O)C3)C(O)C1O (stereo not given) | – | inactive | –
32 | CC[C@H](C)[C@@H]1NC(=O)[C@H](Cc2ccc(OC)cc2)NC(=O)CCCSC[C@@H](C(=O)N2CCC[C@H]2C(=O)N[C@@H](CC(C)C)C(=O)NCC(N)=O)NC(=O)[C@H](CC(N)=O)NC(=O)[C@H](CCC(N)=O)NC1=O (Y(Me)IQNCPLG-NH2; linker N-5 via X6) | – | inactive | –
33 | CCC(=O)O[C@]1(C(=O)CCl)[C@@H](C)C[C@H]2[C@@H]3C[C@H](F)C4=CC(=O)C=C[C@]4(C)[C@@]3(F)[C@@H](O)C[C@@]21C | – | inactive | –
34 | COC1CC(OC2CCC3(C)C(=CCC4C3CCC3(C)C(C(C)O)CCC43O)C2)OC(C)C1OC1OC(C)C(OC2OC(COC3OC(COC4OC(CO)C(O)C(O)C4O)C(O)C(O)C3O)C(O)C(O)C2O)C(OC)C1O (stereo not given) | – | inactive | –
35 | C=CC(C)(O)CO[C@@H]1O[C@H](CO)[C@@H](O)[C@H](O)[C@H]1O (stereo not given in full) | – | inactive | –
36 | CC1CC(=O)C2=C(O1)OC1(C)CCC3C(C)(C)C=CC(=O)C3(C)C1C2 (stereo not given) | – | inactive | –
37 | CC1(C)CC[C@]2(C(=O)O)CC[C@]3(C)C(=CCC4[C@@]5(C)CC[C@H](O[C@@H]6O[C@H](C(=O)O)[C@@H](O)[C@H](O)[C@H]6O)C(C)(CO)C5CC[C@]43C)C2C1 (stereo not given in full) | – | inactive | –
38 | N#Cc1ccnc(N2C(=O)CC[C@H]2C(=O)N(c2cncc(F)c2)[C@H](C(=O)NC2CC(F)(F)C2)c2ccccc2Cl)c1 | – | inactive | –
39 | CNC(=O)[C@H]1O[C@@H](n2cnc3c(NCc4ccc(N)c(I)c4)ncnc32)[C@H](O)[C@@H]1O | – | – | -1.09% [at 9.73 µM]
40 | C1CCN2CC3C[C@@H](CN4CCCC[C@@H]34)[C@H]2C1 | – | inactive | –
